Source: PubChem BioAssay AID1159580 (chemical genetic matrix, 2015)
Several values for one entry are separate records, joined by “and”; a condition that tells them apart may be missing. Equal values may be shown once. About 2,000 (36%) of roughly 5,500 compounds were called active. Another 18% or so got no clear call; they are omitted. Rule as the data show it: active = normalized growth mostly below about 0.91 (no sharp cut-off); inconclusive = no clear call, values can overlap the other calls; inactive = mostly above about 0.92. The list shows a part of the results.

Assay: chemical genetic growth profiling, strain panel (AID 1159580);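 also: tested at 20 µM; growth read once vehicle control cultures reached saturation at 30 °C; 1 = growth at the plate median or of vehicle wells; lower values mean less growth of the strain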
Conditions: S. cerevisiae deletion strains, growth OD

Measured: normalized growth

COC(=O)[C@@H]1OC(=O)[C@H]2O[C@@]23[C@@]1(C)CCC1[C@@]2(C)CCC(=O)C(C)(C)C2C[C@@H](OC(C)=O)[C@]13C (some centres undefined)
inactive: locus YAL021C, strain ccr4, hits give low values 1.04 | locus YAL026C, strain drs2, hits give low values 0.992 | locus YAL030W, strain snc1, hits give low values 0.989 | locus YBL061C, strain skt5, hits give low values 0.994 | locus YBR009C, strain hhf1, hits give low values 1.03 | locus YBR021W, strain FUR4, hits give low values 0.997 | locus YBR023C, strain chs3, hits give low values 1 | locus YBR171W, strain sec66, hits give low values 0.959 | locus YBR229C, strain ROT2, hits give low values 1.01 | locus YBR231C, strain swc5, hits give low values 0.974 | locus YBR279W, strain paf1, hits give low values 1.02 | locus YCL011C, strain gbp2, hits give low values 0.998 | locus YCL016C, strain dcc1, hits give low values 1.03 | locus YCL029C, strain bik1, hits give low values 0.997 | locus YCL069W, strain vba3, hits give low values 0.987 | locus YCR088W, strain abp1, hits give low values 0.972 | locus YDL005C, strain med2, hits give low values 0.969 | locus YDL035C, strain GPR1, hits give low values 0.998 | locus YDL040C, strain nat1, hits give low values 0.987 | locus YDL074C, strain BRE1, hits give low values 1.01 | locus YDL101C, strain DUN1, hits give low values 1.02 | locus YDL134C, strain PPH21, hits give low values 1.01 | locus YDL185W, strain tfp1, hits give low values 1.01 | locus YDL192W, strain arf1, hits give low values 0.988 | locus YDR001C, strain nth1, hits give low values 0.983 | locus YDR069C, strain doa4, hits give low values 0.953 | locus YDR101C, strain arx1, hits give low values 0.993 | locus YDR137W, strain rgp1, hits give low values 1 | locus YDR159W, strain sac3, hits give low values 0.92 | locus YDR162C, strain NBP2, hits give low values 0.999 | locus YDR195W, strain ref2 0.926 | locus YDR297W, strain sur2, hits give low values 1 | locus YDR318W, strain mcm21, hits give low values 1.01 | locus YDR334W, strain swr1, hits give low values 0.967 | locus YDR388W, hits give low values 1.01 | locus YDR392W, strain spt3, hits give low values 0.993 | locus YDR502C, strain sam2, hits give low values 1.02 | locus YEL003W, strain gim4, hits give low values 0.986 | locus YEL037C, strain rad23, hits give low values 0.974 | locus YEL061C, strain CIN8 (second series), hits give low values 0.975 | locus YEL061C, strain CIN8, hits give low values 1 | locus YER015W, strain faa2, hits give low values 0.98 | locus YER016W, strain bim1, hits give low values 0.98 | locus YER110C, hits give low values 1 | locus YER111C, strain swi4, hits give low values 0.984 | locus YER155C, strain BEM2 (second series), hits give low values 1.01 | locus YER155C, strain BEM2, hits give low values 1.01 | locus YER167W, strain BCK2, hits give low values 0.988 | locus YFR010W, strain ubp6, hits give low values 0.966 | locus YGL078C, strain dbp3, hits give low values 1.02 | locus YGL086W, strain mad1, hits give low values 1 | locus YGL167C, strain pmr1, hits give low values 0.993 | locus YGL173C, strain kem1, hits give low values 0.985 | locus YGL227W, strain vid30, hits give low values 0.986 | locus YGL240W, strain doc1, hits give low values 0.953 | locus YGL248W, strain PDE1, hits give low values 1.02 | locus YGL253W, strain hxk2, hits give low values 0.958 | locus YGR135W, strain pre9, hits give low values 1.06 | locus YGR252W, strain gcn5, hits give low values 1.05 | locus YHR013C, strain ard1, hits give low values 1 | locus YHR027C, strain rpn1, hits give low values 0.976 | locus YHR030C, strain SLT2, hits give low values 1 and 0.997 | locus YHR079C, strain IRE1 (second series), hits give low values 1.01 | locus YHR079C, strain IRE1, hits give low values 0.999 | locus YHR094C, strain hxt1, hits give low values 1.02 | locus YHR129C, strain ARP1, hits give low values 1.01 | locus YHR142W, strain chs7, hits give low values 0.976 | locus YHR200W, strain rpn10, hits give low values 1.02 | locus YIL066C, strain RNR3, hits give low values 0.984 | locus YIL073C, strain SPO22, hits give low values 0.998 | locus YIL125W, strain kgd1, hits give low values 1 | locus YIR030C, strain dcg1, hits give low values 0.998 | locus YJL092W, strain hpr5, hits give low values 0.971 | locus YJL095W, strain BCK1 (second series), hits give low values 0.964 | locus YJL095W, strain BCK1, hits give low values 1.03 and 0.994 | locus YJL115W, strain asf1, hits give low values 0.965 | locus YJL129C, strain trk1, hits give low values 0.939 | locus YJL134W, strain LCB3, hits give low values 0.994 | locus YJL154C, strain vps35, hits give low values 0.989 | locus YJL164C, strain tpk1, hits give low values 1.03 | locus YJL166W, strain qcr8, hits give low values 0.972 | locus YJL168C, strain set2, hits give low values 1.01 | locus YJL187C, strain SWE1 (second series), hits give low values 1.04 | locus YJR066W, strain TOR1, hits give low values 0.912 | locus YKL009W, strain mrt4, hits give low values 0.977 | locus YKL068W, hits give low values 0.998 | locus YKL085W, strain MDH1 (second series), hits give low values 0.998 | locus YKL085W, strain MDH1, hits give low values 0.998 | locus YKL160W, strain elf1, hits give low values 1.07 | locus YKL190W, strain CNB1, hits give low values 1 | locus YKR001C, strain vps1, hits give low values 0.994 | locus YKR026C, strain gcn3, hits give low values 0.966 | locus YKR091W, strain srl3, hits give low values 0.992 | locus YLL001W, strain dnm1, hits give low values 0.992 | locus YLL026W, hits give low values 0.981 | locus YLL041C, strain sdh2, hits give low values 0.98 | locus YLR027C, strain aat2, hits give low values 0.99 | locus YLR039C, strain RIC1, hits give low values 1.03 | locus YLR058C, strain SHM2, hits give low values 1.01 | locus YLR102C, strain apc9, hits give low values 1 | locus YLR113W, strain HOG1, hits give low values 1.01 | locus YLR221C, strain rsa3, hits give low values 0.987 | locus YLR258W, strain gsy2, hits give low values 1 | locus YLR262C, strain YPT6 (second series), hits give low values 1 | locus YLR268W, strain sec22, hits give low values 0.991 | locus YLR320W, strain mms22, hits give low values 0.995 | locus YLR342W, strain FKS1 (second series), hits give low values 1.04 | locus YLR342W, strain FKS1, hits give low values 0.992 | locus YLR357W, strain rsc2, hits give low values 0.967 | locus YLR370C, strain arc18, hits give low values 0.989 | locus YLR371W, strain rom2, hits give low values 0.997 | locus YLR384C, strain iki3, hits give low values 0.985 | locus YLR418C, strain cdc73, hits give low values 1.04 | locus YML016C, strain PPZ1, hits give low values 1 | locus YML032C, strain rad52, hits give low values 0.996 | locus YML120C, strain ndi1, hits give low values 1.01 | locus YML124C, strain tub3, hits give low values 1.01 | locus YMR058W, strain fet3, hits give low values 0.993 | locus YMR078C, strain ctf18, hits give low values 1.01 | locus YMR125W, strain sto1, hits give low values 0.983 | locus YMR129W, hits give low values 0.987 | locus YMR205C, strain PFK2, hits give low values 1.01 | locus YMR223W, strain ubp8, hits give low values 1.01 | locus YMR231W, strain pep5, hits give low values 0.981 | locus YMR307W, strain GAS1, hits give low values 0.917 | locus YNL067W, strain RPL9B, hits give low values 1.04 | locus YNL071W, strain lat1, hits give low values 0.976 | locus YNL153C, strain GIM3, hits give low values 1.03 | locus YNL183C, strain NPR1, hits give low values 0.929 | locus YNL209W, strain ssb2, hits give low values 0.982 | locus YNL233W, strain BNI4, hits give low values 1.02 | locus YNL248C, strain rpa49, hits give low values 0.907 | locus YNL250W, strain rad50, hits give low values 1.03 | locus YNL271C, strain bni1, hits give low values 1.01 | locus YNL298W, strain CLA4, hits give low values 0.993 | locus YNL307C, strain MCK1, hits give low values 1.02 | locus YNL322C, strain KRE1 (second series), hits give low values 0.959 | locus YNR049C, strain mso1, hits give low values 0.966 | locus YNR052C, strain pop2, hits give low values 1.03 | locus YOL006C, strain TOP1, hits give low values 1.02 | locus YOL012C, strain htz1 1.17 | locus YOL147C, strain pex11, hits give low values 0.998 | locus YOR001W, strain rrp6, hits give low values 0.909 | locus YOR061W, strain CKA2, hits give low values 0.987 | locus YOR069W, strain VPS5, hits give low values 0.999 | locus YOR070C, strain gyp1, hits give low values 1 | locus YOR080W, strain dia2, hits give low values 0.978 | locus YOR083W, strain WHI5, hits give low values 1.08 | locus YOR106W, strain vam3, hits give low values 1.03 | locus YOR136W, strain idh2, hits give low values 1.01 | locus YOR144C, strain elg1, hits give low values 1 | locus YOR184W, strain ser1, hits give low values 0.981 | locus YOR231W, strain MKK1, hits give low values 0.98 | locus YOR265W, strain rbl2, hits give low values 0.976 | locus YOR270C, strain vph1, hits give low values 1.02 | locus YOR290C, strain snf2, hits give low values 0.996 | locus YOR316C, strain cot1, hits give low values 1.01 | locus YPL051W, strain arl3, hits give low values 1.02 | locus YPL078C, strain atp4, hits give low values 1.04 | locus YPL106C, strain sse1, hits give low values 0.997 | locus YPL240C, strain hsp82, hits give low values 0.976 | locus YPL256C, strain CLN2, hits give low values 0.979 | locus YPR119W, strain clb2, hits give low values 1.01 | locus YPR141C, strain kar3, hits give low values 1.01 | locus YPR163C, strain tif3, hits give low values 1.01 | locus YPR167C, strain met16, hits give low values 1.02 | strain wtn01, hits give low values 0.998

CC[C@H](C)C(=O)O[C@H]1CCC=C2C=C[C@H](C)[C@H](CC[C@@H]3C[C@@H](O)CC(=O)O3)[C@H]21
inactive: locus YAL040C, strain CLN3, hits give low values 1.01 | locus YCL061C, strain MRC1 (second series), hits give low values 0.995 | locus YDR363W, strain ESC2, hits give low values 1.02 | locus YER002W, strain NOP16, hits give low values 0.976 | locus YJR075W, strain HOC1, hits give low values 0.988 | locus YNL128W, strain TEP1, hits give low values 0.947 | locus YNL175C, strain NOP13, hits give low values 0.985 | locus YNL197C, strain WHI3, hits give low values 0.987 | locus YNL224C, strain SQS1, hits give low values 0.98 | locus YNL322C, strain KRE1, hits give low values 0.995 | locus YOR083W, strain WHI5 (second series), hits give low values 0.999 | locus YPL241C, strain CIN2, hits give low values 0.994
